# Source: PMC7862700, “An all-to-all approach to the identification of sequence-specific readers for epigenetic DNA modifications on cytosine”
# Columns and labels:
# Assay in all cases: DAPPL (digital affinity profiling via proximity ligation, sequencing); 10 mM Tris-HCl pH 7.5, 50 mM NaCl, 1 mM DTT, 4% glycerol, room temperature, 30 min; GST-TFs on glutathione beads, 16-mer random dsDNA library, 0.1% formaldehyde crosslink after washing; high values mean tight binding
# FLI1 = target: T1, FLI1 (Homo sapiens, UniProt Q01543 1-452); settings: protein: recombinant; tags: N-terminal GST; dsDNA, one strand shown
# T1 sequence: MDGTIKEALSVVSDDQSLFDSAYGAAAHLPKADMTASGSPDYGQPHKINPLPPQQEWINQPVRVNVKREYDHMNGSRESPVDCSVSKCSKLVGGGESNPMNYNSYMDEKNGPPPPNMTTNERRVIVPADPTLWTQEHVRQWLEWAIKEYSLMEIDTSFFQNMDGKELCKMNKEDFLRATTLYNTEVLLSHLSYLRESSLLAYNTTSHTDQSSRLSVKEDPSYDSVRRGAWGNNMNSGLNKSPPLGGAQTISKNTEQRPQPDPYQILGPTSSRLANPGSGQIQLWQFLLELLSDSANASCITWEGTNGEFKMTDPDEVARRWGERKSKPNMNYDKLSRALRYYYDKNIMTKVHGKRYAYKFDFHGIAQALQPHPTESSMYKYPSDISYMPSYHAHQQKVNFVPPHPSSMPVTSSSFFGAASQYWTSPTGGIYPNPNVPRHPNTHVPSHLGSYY
# Method in brief: (§1)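 GST fusions of human transcription factors were expressed in yeast and captured with glutathione beads. Once given DNA barcodes and pooled alongside a tag-only sample, they were incubated for 30 min at room temperature with 200 nmole of a random double-stranded 16-mer DNA library in Tris/NaCl/DTT/glycerol buffer, then washed, crosslinked (0.1% formaldehyde), proximity-ligated, PCR-amplified and sequenced on an Illumina NextSeq500. The binding signal of each hexamer is its read frequency for a factor divided by its frequency for the tag-only sample.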
# ELK1 = target: T2, ELK1 (Homo sapiens, UniProt P19419 1-428); settings: protein: recombinant; tags: N-terminal GST; dsDNA, one strand shown
# T2 sequence: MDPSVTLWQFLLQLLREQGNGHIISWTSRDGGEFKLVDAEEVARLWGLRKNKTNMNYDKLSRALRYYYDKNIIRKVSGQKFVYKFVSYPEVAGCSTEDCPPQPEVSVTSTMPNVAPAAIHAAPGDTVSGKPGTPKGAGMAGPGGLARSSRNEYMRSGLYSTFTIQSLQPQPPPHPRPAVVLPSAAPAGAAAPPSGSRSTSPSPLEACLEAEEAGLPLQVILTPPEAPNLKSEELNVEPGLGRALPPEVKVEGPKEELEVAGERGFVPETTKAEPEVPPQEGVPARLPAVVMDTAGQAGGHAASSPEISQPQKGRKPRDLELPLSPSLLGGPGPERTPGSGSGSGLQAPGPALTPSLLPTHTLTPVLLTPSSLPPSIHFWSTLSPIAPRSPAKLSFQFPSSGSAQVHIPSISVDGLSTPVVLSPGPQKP
# Method in brief: as §1
# GABPA = target: T3, GABPA (Homo sapiens, UniProt Q06546 1-454); settings: protein: recombinant; tags: N-terminal GST; dsDNA, one strand shown
# T3 sequence: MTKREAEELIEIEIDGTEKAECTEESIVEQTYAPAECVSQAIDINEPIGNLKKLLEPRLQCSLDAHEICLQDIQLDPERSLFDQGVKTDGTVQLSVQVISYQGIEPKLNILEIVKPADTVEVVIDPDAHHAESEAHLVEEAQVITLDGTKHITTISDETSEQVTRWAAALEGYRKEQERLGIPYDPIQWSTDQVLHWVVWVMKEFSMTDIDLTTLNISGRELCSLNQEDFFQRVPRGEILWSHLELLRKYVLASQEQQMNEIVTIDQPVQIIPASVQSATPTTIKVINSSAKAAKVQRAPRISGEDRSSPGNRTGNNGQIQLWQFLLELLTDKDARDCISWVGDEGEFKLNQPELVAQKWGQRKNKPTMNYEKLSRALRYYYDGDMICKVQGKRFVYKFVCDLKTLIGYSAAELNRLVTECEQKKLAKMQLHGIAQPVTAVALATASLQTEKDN
# Method in brief: as §1
# ERG = target: T4, ERG (Homo sapiens, UniProt P11308 1-479); settings: protein: recombinant; tags: N-terminal GST; dsDNA, one strand shown
# T4 sequence: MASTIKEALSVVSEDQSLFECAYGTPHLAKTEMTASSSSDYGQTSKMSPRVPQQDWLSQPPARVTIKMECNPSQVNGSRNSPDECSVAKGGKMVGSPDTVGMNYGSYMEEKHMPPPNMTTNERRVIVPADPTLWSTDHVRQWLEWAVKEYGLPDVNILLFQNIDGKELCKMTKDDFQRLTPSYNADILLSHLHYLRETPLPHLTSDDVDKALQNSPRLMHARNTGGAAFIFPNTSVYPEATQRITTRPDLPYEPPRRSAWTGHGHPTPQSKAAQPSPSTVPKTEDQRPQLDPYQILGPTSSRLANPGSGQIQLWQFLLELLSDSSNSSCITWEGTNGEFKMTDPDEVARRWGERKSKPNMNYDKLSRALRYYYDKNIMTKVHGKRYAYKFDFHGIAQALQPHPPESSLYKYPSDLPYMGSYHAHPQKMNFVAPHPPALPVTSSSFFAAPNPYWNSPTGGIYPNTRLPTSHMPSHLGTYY
# Method in brief: as §1
# ELF1 = ELF1 (Homo sapiens, UniProt P32519 1-619); settings: protein: recombinant; tags: N-terminal GST; dsDNA, one strand shown
# Method in brief: as §1
# EHF = target: T5, EHF (Homo sapiens, UniProt Q9NZC4 1-300); settings: protein: recombinant; tags: N-terminal GST; dsDNA, one strand shown
# T5 sequence: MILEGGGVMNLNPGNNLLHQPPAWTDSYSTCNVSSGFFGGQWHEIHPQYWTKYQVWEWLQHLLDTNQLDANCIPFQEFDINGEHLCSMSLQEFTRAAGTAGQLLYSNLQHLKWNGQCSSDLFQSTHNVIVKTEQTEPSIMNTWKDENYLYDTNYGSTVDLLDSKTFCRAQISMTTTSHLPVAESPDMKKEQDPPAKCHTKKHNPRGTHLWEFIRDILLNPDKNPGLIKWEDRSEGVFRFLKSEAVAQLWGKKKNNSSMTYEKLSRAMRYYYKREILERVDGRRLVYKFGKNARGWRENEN
# Method in brief: as §1
# SPI1 = SPI1 (Homo sapiens, UniProt P17947 1-270); settings: protein: recombinant; tags: N-terminal GST; dsDNA, one strand shown
# Method in brief: as §1
# SPIB = SPIB (Homo sapiens, UniProt Q01892 1-262); settings: protein: recombinant; tags: N-terminal GST; dsDNA, one strand shown
# Method in brief: as §1
# ELK3 = target: T6, ELK3 (Homo sapiens, UniProt P41970 1-407); settings: protein: recombinant; tags: N-terminal GST; dsDNA, one strand shown
# T6 sequence: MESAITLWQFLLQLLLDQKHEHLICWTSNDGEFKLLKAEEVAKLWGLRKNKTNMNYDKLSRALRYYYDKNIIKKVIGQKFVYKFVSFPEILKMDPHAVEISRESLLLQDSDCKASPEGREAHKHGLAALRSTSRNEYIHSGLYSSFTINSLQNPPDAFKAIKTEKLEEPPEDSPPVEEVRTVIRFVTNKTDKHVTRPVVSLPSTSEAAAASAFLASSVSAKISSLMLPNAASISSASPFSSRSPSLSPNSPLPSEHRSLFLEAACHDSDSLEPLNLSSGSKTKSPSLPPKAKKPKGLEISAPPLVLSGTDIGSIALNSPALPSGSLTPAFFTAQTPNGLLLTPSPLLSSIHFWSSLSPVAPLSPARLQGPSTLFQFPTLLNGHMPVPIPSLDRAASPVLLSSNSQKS
# Method in brief: as §1
# FEV = target: T7, FEV (Homo sapiens, UniProt Q99581 1-238); settings: protein: recombinant; tags: N-terminal GST; dsDNA, one strand shown
# T7 sequence: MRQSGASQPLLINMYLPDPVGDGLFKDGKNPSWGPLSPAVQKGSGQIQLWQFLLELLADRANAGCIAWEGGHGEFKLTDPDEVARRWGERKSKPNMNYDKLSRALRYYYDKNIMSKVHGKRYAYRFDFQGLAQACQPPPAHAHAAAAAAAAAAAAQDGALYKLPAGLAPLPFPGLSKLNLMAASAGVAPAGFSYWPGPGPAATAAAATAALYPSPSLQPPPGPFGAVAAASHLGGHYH
# Method in brief: as §1
# ETV5 = ETV5 (Homo sapiens, UniProt P41161 1-510); settings: protein: recombinant; tags: N-terminal GST; dsDNA, one strand shown
# Method in brief: as §1
# HSF1 = HSF1 (Homo sapiens, UniProt Q00613 1-529); settings: protein: recombinant; tags: N-terminal GST; chain copies: 3; dsDNA, one strand shown
# Method in brief: as §1
# SPIC = target: T8, SPIC (Homo sapiens, UniProt Q8N5J4 1-248); settings: protein: recombinant; tags: N-terminal GST; dsDNA, one strand shown
# T8 sequence: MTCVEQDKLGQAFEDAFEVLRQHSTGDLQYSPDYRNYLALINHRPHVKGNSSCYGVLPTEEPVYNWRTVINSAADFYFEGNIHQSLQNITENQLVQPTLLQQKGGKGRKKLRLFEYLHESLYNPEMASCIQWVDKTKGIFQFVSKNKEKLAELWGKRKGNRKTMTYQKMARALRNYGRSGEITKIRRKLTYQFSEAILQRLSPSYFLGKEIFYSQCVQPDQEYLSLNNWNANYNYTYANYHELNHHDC
# Method in brief: as §1
# ELF4 = ELF4 (Homo sapiens, UniProt Q99607 1-663); settings: protein: recombinant; tags: N-terminal GST; dsDNA, one strand shown
# Method in brief: as §1
# ELK4 = target: T9, ELK4 (Homo sapiens, UniProt P28324-2 1-405); settings: protein: recombinant; tags: N-terminal GST; dsDNA, one strand shown
# T9 sequence: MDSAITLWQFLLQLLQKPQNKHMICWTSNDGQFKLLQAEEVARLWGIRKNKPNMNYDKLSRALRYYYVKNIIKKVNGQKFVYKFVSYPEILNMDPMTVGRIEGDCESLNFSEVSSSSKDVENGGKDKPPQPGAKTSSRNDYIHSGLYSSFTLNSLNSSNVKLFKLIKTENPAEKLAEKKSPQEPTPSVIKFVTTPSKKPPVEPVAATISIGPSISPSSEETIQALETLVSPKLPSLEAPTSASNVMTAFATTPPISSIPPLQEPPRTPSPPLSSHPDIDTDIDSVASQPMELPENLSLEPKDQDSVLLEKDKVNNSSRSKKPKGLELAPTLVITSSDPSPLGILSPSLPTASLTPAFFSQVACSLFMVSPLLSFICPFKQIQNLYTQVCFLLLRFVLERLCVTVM
# Method in brief: as §1
# ETV2 = target: T10, ETV2 (Homo sapiens, UniProt O00321 1-342); settings: protein: recombinant; tags: N-terminal GST; dsDNA, one strand shown
# T10 sequence: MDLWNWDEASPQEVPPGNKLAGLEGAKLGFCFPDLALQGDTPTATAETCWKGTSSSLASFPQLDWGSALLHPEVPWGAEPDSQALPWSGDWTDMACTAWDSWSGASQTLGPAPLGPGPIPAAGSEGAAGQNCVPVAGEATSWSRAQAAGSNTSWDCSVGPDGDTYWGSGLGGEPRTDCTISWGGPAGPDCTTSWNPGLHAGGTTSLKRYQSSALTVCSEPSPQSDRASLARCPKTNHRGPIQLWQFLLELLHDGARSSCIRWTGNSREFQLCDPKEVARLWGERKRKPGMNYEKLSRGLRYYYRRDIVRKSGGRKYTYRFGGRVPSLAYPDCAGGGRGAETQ
# Method in brief: as §1
# ELF3 = target: T11, ELF3 (Homo sapiens, UniProt P78545 1-371); settings: protein: recombinant; tags: N-terminal GST; dsDNA, one strand shown
# T11 sequence: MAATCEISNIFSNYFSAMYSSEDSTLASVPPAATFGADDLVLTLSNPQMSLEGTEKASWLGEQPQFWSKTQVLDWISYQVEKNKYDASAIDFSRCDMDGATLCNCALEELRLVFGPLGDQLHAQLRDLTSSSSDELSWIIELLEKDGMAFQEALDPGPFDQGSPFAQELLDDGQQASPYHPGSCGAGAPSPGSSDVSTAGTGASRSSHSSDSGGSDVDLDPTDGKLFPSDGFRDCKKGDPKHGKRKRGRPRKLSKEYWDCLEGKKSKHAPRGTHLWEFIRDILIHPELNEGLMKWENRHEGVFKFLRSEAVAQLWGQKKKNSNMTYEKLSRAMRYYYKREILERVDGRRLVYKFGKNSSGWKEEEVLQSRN
# Method in brief: as §1
# CRX = CRX (Homo sapiens, UniProt O43186 1-299); settings: protein: recombinant; tags: N-terminal GST; dsDNA, one strand shown
# Method in brief: as §1
# ETV1 = ETV1 (Homo sapiens, UniProt P50549 1-477); settings: protein: recombinant; tags: N-terminal GST; dsDNA, one strand shown
# Method in brief: as §1
# Sequence of ETV5 (P41161 whole entry): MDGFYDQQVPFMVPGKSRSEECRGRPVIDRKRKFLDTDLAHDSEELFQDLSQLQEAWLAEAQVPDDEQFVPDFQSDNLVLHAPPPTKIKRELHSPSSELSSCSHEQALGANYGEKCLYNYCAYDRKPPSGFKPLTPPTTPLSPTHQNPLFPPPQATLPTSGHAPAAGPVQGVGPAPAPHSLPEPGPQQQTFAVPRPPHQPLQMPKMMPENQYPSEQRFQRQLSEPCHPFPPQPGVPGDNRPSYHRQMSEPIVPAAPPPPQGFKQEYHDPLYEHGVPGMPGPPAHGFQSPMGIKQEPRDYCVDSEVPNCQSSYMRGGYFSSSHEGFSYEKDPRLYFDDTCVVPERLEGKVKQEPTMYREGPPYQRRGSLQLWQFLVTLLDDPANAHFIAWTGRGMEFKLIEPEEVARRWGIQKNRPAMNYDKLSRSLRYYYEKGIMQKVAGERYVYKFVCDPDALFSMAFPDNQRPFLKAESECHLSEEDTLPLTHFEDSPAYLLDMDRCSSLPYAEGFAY
# Sequence of ELF1 (P32519 whole entry): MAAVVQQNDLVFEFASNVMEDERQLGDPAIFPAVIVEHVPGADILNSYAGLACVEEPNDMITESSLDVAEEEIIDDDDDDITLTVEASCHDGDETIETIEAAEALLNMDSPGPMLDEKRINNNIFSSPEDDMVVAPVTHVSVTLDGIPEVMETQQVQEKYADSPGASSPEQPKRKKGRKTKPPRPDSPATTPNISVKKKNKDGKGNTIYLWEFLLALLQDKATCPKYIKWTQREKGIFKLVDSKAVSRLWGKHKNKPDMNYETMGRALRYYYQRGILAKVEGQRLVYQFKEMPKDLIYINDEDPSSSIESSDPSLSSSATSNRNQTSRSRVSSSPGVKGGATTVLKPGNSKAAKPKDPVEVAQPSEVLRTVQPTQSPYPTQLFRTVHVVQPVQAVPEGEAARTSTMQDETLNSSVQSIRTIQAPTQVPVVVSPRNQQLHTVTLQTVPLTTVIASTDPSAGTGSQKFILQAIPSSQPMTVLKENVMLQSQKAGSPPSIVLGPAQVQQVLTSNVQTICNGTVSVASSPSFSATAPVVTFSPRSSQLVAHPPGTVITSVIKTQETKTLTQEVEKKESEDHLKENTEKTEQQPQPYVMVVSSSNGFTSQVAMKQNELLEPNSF
# Sequence of ETV1 (P50549 whole entry): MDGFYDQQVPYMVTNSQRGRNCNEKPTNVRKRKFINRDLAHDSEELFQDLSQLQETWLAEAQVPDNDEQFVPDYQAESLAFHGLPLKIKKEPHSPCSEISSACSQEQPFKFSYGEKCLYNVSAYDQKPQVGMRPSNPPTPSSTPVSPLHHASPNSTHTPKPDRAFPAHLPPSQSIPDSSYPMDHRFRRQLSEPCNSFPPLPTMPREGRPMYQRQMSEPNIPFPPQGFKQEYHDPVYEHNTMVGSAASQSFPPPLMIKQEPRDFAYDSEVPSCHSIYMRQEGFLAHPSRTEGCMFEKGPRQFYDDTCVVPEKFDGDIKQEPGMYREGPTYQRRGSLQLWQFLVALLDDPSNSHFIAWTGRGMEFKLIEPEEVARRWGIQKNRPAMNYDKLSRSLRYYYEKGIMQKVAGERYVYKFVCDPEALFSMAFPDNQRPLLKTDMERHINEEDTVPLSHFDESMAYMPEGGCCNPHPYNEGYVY
# Sequence of HSF1 (Q00613 whole entry): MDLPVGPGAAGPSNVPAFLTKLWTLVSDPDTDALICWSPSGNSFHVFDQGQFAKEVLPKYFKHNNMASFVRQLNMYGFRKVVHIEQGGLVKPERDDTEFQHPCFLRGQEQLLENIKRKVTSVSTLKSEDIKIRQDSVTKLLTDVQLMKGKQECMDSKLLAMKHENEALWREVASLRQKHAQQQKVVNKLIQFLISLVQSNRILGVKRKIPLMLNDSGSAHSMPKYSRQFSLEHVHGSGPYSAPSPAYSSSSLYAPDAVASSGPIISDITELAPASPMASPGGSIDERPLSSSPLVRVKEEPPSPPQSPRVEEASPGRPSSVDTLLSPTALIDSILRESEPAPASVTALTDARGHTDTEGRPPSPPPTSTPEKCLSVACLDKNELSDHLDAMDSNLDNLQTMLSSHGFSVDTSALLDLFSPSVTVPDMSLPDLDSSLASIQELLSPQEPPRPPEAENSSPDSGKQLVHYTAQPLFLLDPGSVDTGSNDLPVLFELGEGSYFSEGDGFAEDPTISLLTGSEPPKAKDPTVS
# Sequence of SPIB (Q01892 whole entry): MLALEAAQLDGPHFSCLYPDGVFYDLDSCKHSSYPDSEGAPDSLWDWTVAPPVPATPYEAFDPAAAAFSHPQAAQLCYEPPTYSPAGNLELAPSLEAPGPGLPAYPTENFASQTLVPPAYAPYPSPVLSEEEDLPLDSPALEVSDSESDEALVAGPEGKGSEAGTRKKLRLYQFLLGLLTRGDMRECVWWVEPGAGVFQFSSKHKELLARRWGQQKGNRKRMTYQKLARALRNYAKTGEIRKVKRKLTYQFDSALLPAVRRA
# Sequence of CRX (O43186 whole entry): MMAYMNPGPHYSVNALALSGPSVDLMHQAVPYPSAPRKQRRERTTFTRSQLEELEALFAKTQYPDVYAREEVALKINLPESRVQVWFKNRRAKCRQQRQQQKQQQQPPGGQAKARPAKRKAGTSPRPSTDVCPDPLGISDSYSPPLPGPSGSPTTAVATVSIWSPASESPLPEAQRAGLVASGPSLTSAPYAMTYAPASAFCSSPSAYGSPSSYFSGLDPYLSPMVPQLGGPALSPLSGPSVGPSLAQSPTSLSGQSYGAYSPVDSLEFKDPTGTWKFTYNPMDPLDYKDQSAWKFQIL
# Sequence of ELF4 (Q99607 whole entry): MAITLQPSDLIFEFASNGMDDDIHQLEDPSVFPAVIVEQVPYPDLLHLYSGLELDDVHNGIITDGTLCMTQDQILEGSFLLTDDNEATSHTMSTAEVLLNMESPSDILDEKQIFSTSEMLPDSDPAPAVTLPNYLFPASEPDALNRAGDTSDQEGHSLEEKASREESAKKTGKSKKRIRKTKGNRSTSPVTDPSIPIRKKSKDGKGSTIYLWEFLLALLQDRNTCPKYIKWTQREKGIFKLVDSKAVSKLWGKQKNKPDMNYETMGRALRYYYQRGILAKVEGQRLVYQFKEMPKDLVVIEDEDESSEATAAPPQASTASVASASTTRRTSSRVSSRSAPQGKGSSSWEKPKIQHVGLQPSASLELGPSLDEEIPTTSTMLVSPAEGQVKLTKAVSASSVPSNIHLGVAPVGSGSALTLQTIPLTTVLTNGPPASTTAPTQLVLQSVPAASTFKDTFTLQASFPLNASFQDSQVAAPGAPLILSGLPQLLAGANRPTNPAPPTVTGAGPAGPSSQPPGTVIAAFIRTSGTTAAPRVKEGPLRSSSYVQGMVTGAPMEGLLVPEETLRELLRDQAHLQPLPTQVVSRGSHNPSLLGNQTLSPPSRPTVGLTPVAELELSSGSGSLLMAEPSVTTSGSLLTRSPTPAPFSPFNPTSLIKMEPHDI
sequence,measurement,setting,value
TGGGCT,binding signal,FLI1,"1.38 fold enrichment (6-mer frequency, TF over GST control)"
same,binding signal,ELK1,"1.33 fold enrichment (6-mer frequency, TF over GST control)"
same,binding signal,GABPA,"1.48 fold enrichment (6-mer frequency, TF over GST control)"
same,binding signal,ERG,"1.34 fold enrichment (6-mer frequency, TF over GST control)"
same,binding signal,ELF1,"1.48 fold enrichment (6-mer frequency, TF over GST control)"
same,binding signal,EHF,"1.44 fold enrichment (6-mer frequency, TF over GST control)"
same,binding signal,SPI1,"1.43 fold enrichment (6-mer frequency, TF over GST control)"
same,binding signal,SPIB,"1.38 fold enrichment (6-mer frequency, TF over GST control)"
same,binding signal,ELK3,"1.49 fold enrichment (6-mer frequency, TF over GST control)"
same,binding signal,FEV,"1.35 fold enrichment (6-mer frequency, TF over GST control)"
same,binding signal,ETV5,"1.4 fold enrichment (6-mer frequency, TF over GST control)"
same,binding signal,HSF1,"1.19 fold enrichment (6-mer frequency, TF over GST control)"
same,binding signal,SPIC,"1.28 fold enrichment (6-mer frequency, TF over GST control)"
same,binding signal,ELF4,"1.36 fold enrichment (6-mer frequency, TF over GST control)"
same,binding signal,ELK4,"1.29 fold enrichment (6-mer frequency, TF over GST control)"
same,binding signal,ETV2,"1.26 fold enrichment (6-mer frequency, TF over GST control)"
same,binding signal,ELF3,"1.4 fold enrichment (6-mer frequency, TF over GST control)"
same,binding signal,CRX,"1.3 fold enrichment (6-mer frequency, TF over GST control)"
same,binding signal,ETV1,"1.42 fold enrichment (6-mer frequency, TF over GST control)"
